Assay outcomes deposited in PubChem BioAssay by several laboratories.
Compounds with a hit are over-represented: about 3.1% of the library has one in this group of screens.
MEKK2 mut-MEK5 – MEK5 binding signal on mutant MEKK2 PB1, primary screen, biochemical, multiplex bead flow cytometry, Alexa488-MEK5 | percent response, % at 10 µM | AID 1530, 2009 | Alexa488-MEK5 binding to MEKK2 mutant | 290,000 compounds, 0.35% hits; in the data active means percent response above about 24%, passing the limit was not always enough
MEKK3 PB1 HTS – modulators of MEKK3-MEK5 PB1 binding, primary screen, biochemical, wildtype MEKK3, multiplex bead flow cytometry, Alexa488-MEK5 | Mitogen-activated protein kinase kinase kinase 3 (Homo sapiens), Q99759 | bead-based flow cytometry, Alexa488-MEK5 binding to MEKK3; actives lie on both sides; 0 = blocked by unlabeled MEK5, 100 = vehicle | binding response (% of control), % at 10 µM | 290,000 compounds, 1.4% hits | AID 1529, 2009;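 active means binding response more than 3 SD above or below the average of its plate-row segment, actives on both sides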;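 further: Alexa488 bead fluorescence after subtracting the streptavidin-only scavenger bead signal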
UBC13 inh – UBC13 polyubiquitin chain formation inhibitors, primary screen, biochemical, TR-FRET, uHTS; inhibition, % at 20 µM; AID 485273, 2010; Ubiquitin-conjugating enzyme E2 N (Homo sapiens), P61088; 330,000 compounds, 0.47% hits; in the data active means inhibition above about 45%, passing the limit was not always enough
ATG4B inhibitor – ATG4B protease inhibitors, primary screen, biochemical, fluorescence, uHTS; AID 504462, 2011; ATG4B cleavage of LC3-PLA2, NBD-HPC fluorescence, 1 h; 340,000 compounds, 0.51% hits; inhibition, % at 8.33 µM; Cysteine protease ATG4B (Homo sapiens), Q9Y4P1; in the data active means inhibition above about 40%
Target sequence (Q9Y4P1 whole entry, looked up): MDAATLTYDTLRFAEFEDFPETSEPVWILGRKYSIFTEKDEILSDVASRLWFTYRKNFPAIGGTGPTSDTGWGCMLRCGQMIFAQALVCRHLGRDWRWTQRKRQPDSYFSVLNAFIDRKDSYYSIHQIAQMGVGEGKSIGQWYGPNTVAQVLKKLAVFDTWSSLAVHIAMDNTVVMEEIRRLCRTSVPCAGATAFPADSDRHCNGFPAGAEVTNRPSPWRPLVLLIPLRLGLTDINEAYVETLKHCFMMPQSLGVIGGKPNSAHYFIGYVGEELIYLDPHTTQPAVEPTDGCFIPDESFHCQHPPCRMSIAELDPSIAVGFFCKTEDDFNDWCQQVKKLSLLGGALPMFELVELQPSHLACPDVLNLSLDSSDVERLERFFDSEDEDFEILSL
MEKK2wt PB1 HTS – modulators of MEK5 binding to wildtype MEKK2, primary screen, biochemical, multiplex bead flow cytometry, Alexa488-MEK5; Alexa488-MEK5 binding to MEKK2 WT; actives lie on both sides; binding response (% of control), % at 10 µM; Mitogen-activated protein kinase kinase kinase 2 (Homo sapiens), Q9Y2U5; 290,000 compounds, 1.1% hits; AID 1531, 2009; in the data active means binding response below about 67% or above about 130%
PREPL inhibitor – PREPL enzyme inhibitors, primary screen, biochemical, fluorescence polarization; Prolyl endopeptidase-like (Homo sapiens), Q4J6C6; recombinant PREPL, fluorescence polarization activity-based probe; inhibition, % at 5.96 µM; 320,000 compounds, 0.68% hits; in the data active means inhibition above about 43%;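 further: 0% = enzyme with DMSO and 100% = wells lacking enzyme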
ATG4B confirm – ATG4B protease inhibitors, retest, confirmation, biochemical, fluorescence, single concentration. shares compounds with ATG4B inhibitor. ATG4B protease fluorescent substrate cleavage assay. inhibition, % at 8.33 µM. 320 compounds, 92% hits; in the data active means inhibition above about 39%
PLA2 counter – PLA2 enzyme inhibition, counter-screen for ATG4B inhibitor project, biochemical, single concentration, uHTS hits | 1,600 compounds, 66% hits | inhibition, % at 8.33 µM | shares compounds with ATG4B inhibitor | AID 588402, 2011 | purified PLA2, NBD-C6-HPC fluorescence, 45 min; in the data active means inhibition above about 50%
Active calls of the source: *; ? = inconclusive; . = not tested or not shown.

SMILES	MEKK2 mut-MEK5	MEKK3 PB1 HTS	UBC13 inh	ATG4B inhibitor	MEKK2wt PB1 HTS	PREPL inhibitor	PLA2 counter	others
CCN1CCN(c2nc3c(C)cccn3c(=O)c2/C=C(\C#N)S(=O)(=O)c2ccc(C)cc2)CC1	12.0	109.0	4.9	66.7*	116.0	0.6	68.2*
COc1ccc(-c2ccc(C#N)c(SCC(=O)Nc3sc4c(c3C#N)CCC4)n2)cc1OC	-2.0	96.0	14.6	72.5*	93.0	-8.4	-4.2	ATG4B confirm=83.8*
Cn1cccc1/C=C1\CCC/C(=C\c2cccn2C)C1=O	-4.0	89.0	-156.8	45.5*	88.0	-18.5	58.8*
Cc1ccc(S(=O)(=O)/C(C#N)=C/c2c(N3CCN(C)CC3)nc3c(C)cccn3c2=O)cc1	11.0	103.0	10.5	49.6*	105.0	16.5	58.9*
CN(C)CC(C)(C)CNS(=O)(=O)c1ccc(OC(F)(F)F)cc1	-13.0	94.0	-10.6	2.7	86.0	7.0	.
CCCc1nc(SCC(=O)N2c3ccccc3CC2C)c2c(C)c(C)sc2n1 (stereo not given)	-1.0	96.0	-5.4	69.0*	96.0	-8.0	80.7*
CCc1ccc(-n2cccc2/C=C2/C(=N)N3C(=NC2=O)SN=C3S(C)(=O)=O)cc1	0.0	122.0	-12.7	45.2*	115.0	0.8	32.7	ATG4B confirm=67.7*
Cc1nc(NC(=O)CSc2cc(C)c3ccccc3n2)c(Cl)cc1Cl	11.0	100.0	?	40.7*	108.0	2.5	13.5
O=C(CCNC(=O)c1ccccc1Cl)Nc1ccc(Cl)c(C(F)(F)F)c1	-2.0	109.0	18.3	-2.2	108.0	11.1	.
CCN1CCN(CCCNC(=O)c2ccc(CS(=O)c3ccc(Br)cc3)o2)CC1 (stereo not given)	2.0	98.0	3.6	0.1	103.0	3.0	.
Cc1ccc(S(=O)(=O)Oc2ccc(/C=C3/C(=N)N4C(=NC3=O)SN=C4S(C)(=O)=O)cc2)cc1	-13.0	95.0	-20.1	54.4*	88.0	-1.6	66.7*
O=C1C(Cl)=C(N2CCC(C(=O)O)CC2)C(=O)c2ccccc21	7.0	103.0	-59.2	-5.5	105.0	16.5	.
